Results reported in PubChem BioAssay AID1159580 (chemical genetic matrix, 2015).
Where “and” joins values, the source holds several entries; their conditions need not be identical. Equal entries are not always repeated. Among all 5,500 compounds or so, about 2,000 (36%) were called active. Inconclusive results (about 18%) are left out. No stated cut-off is given here; in the data, active means normalized growth mostly below about 0.91 (no sharp cut-off); inconclusive means no clear call, values can overlap the other calls; inactive means mostly above about 0.92. The list shows a part of the results.

Assay: chemical genetic growth profiling, strain panel (AID 1159580);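 further: tested at 20 µM; growth read once vehicle control cultures reached saturation at 30 °C; 1 = growth at the plate median or of vehicle wells; lower values mean less growth of the strain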
Settings: S. cerevisiae deletion strains, growth OD

Measured: normalized growth

NCCCCCC(=O)O
active: locus YBR021W, strain FUR4, hits give low values 0.706
inactive: locus YAL013W, strain DEP1, hits give low values 0.951 | locus YAL021C, strain ccr4, hits give low values 0.99 | locus YAL026C, strain drs2, hits give low values 1 | locus YAL030W, strain snc1, hits give low values 0.989 | locus YAL040C, strain CLN3, hits give low values 0.979 | locus YBL061C, strain skt5, hits give low values 1 | locus YBR009C, strain hhf1, hits give low values 1 | locus YBR023C, strain chs3, hits give low values 1 | locus YBR171W, strain sec66, hits give low values 0.991 | locus YBR229C, strain ROT2, hits give low values 0.988 | locus YBR231C, strain swc5, hits give low values 1.01 | locus YBR279W, strain paf1, hits give low values 0.996 | locus YCL011C, strain gbp2, hits give low values 0.994 | locus YCL016C, strain dcc1, hits give low values 1.01 | locus YCL029C, strain bik1, hits give low values 0.999 | locus YCL061C, strain MRC1 (second series), hits give low values 0.983 | locus YCL069W, strain vba3, hits give low values 0.995 | locus YCR088W, strain abp1, hits give low values 0.995 | locus YDL005C, strain med2, hits give low values 1.01 | locus YDL035C, strain GPR1, hits give low values 0.963 | locus YDL040C, strain nat1, hits give low values 0.997 | locus YDL074C, strain BRE1, hits give low values 0.964 | locus YDL101C, strain DUN1, hits give low values 1.01 | locus YDL134C, strain PPH21, hits give low values 0.979 | locus YDL185W, strain tfp1, hits give low values 1.01 | locus YDL192W, strain arf1, hits give low values 1.01 | locus YDR001C, strain nth1, hits give low values 1.03 | locus YDR069C, strain doa4, hits give low values 1.01 | locus YDR101C, strain arx1, hits give low values 0.981 | locus YDR137W, strain rgp1, hits give low values 0.972 | locus YDR150W, strain NUM1, hits give low values 0.974 | locus YDR159W, strain sac3, hits give low values 1 | locus YDR162C, strain NBP2, hits give low values 0.985 | locus YDR195W, strain ref2 0.976 | locus YDR297W, strain sur2, hits give low values 0.998 | locus YDR318W, strain mcm21, hits give low values 1.01 | locus YDR334W, strain swr1, hits give low values 1.02 | locus YDR335W, strain msn5, hits give low values 1.01 | locus YDR363W, strain ESC2, hits give low values 1.01 | locus YDR388W, hits give low values 0.998 | locus YDR392W, strain spt3, hits give low values 0.965 | locus YDR502C, strain sam2, hits give low values 1 | locus YEL003W, strain gim4, hits give low values 1 | locus YEL037C, strain rad23, hits give low values 0.999 | locus YEL061C, strain CIN8 (second series), hits give low values 1 | locus YEL061C, strain CIN8, hits give low values 0.995 | locus YER002W, strain NOP16, hits give low values 0.992 | locus YER015W, strain faa2, hits give low values 1 | locus YER016W, strain bim1, hits give low values 0.966 | locus YER110C, hits give low values 1.01 | locus YER111C, strain swi4, hits give low values 1.01 | locus YER155C, strain BEM2 (second series), hits give low values 0.976 | locus YER155C, strain BEM2, hits give low values 0.992 | locus YER167W, strain BCK2, hits give low values 0.99 | locus YFR010W, strain ubp6, hits give low values 1.03 | locus YGL078C, strain dbp3, hits give low values 1 | locus YGL086W, strain mad1, hits give low values 1 | locus YGL167C, strain pmr1, hits give low values 1 | locus YGL173C, strain kem1, hits give low values 1 | locus YGL227W, strain vid30, hits give low values 0.998 | locus YGL240W, strain doc1, hits give low values 1.03 | locus YGL248W, strain PDE1, hits give low values 0.987 | locus YGL253W, strain hxk2, hits give low values 1 | locus YGR078C, strain PAC10, hits give low values 0.997 | locus YGR135W, strain pre9, hits give low values 1 | locus YGR252W, strain gcn5, hits give low values 0.907 | locus YHR013C, strain ard1, hits give low values 1 | locus YHR027C, strain rpn1, hits give low values 0.999 | locus YHR030C, strain SLT2, hits give low values 0.999 and 1 | locus YHR079C, strain IRE1 (second series), hits give low values 1.01 | locus YHR079C, strain IRE1, hits give low values 1.04 | locus YHR094C, strain hxt1, hits give low values 1 | locus YHR129C, strain ARP1, hits give low values 0.998 | locus YHR142W, strain chs7, hits give low values 1 | locus YHR200W, strain rpn10, hits give low values 1.01 | locus YIL066C, strain RNR3, hits give low values 0.962 | locus YIL073C, strain SPO22, hits give low values 1.03 | locus YIL125W, strain kgd1, hits give low values 1.01 | locus YIR030C, strain dcg1, hits give low values 1.01 | locus YJL092W, strain hpr5, hits give low values 1.03 | locus YJL095W, strain BCK1 (second series), hits give low values 0.985 | locus YJL095W, strain BCK1, hits give low values 0.995 and 1.03 | locus YJL115W, strain asf1, hits give low values 1.01 | locus YJL129C, strain trk1, hits give low values 1.01 | locus YJL134W, strain LCB3, hits give low values 0.992 | locus YJL154C, strain vps35, hits give low values 0.998 | locus YJL164C, strain tpk1, hits give low values 0.996 | locus YJL166W, strain qcr8, hits give low values 1.02 | locus YJL168C, strain set2, hits give low values 1.01 | locus YJL187C, strain SWE1 (second series), hits give low values 0.992 | locus YJR043C, strain POL32, hits give low values 0.952 | locus YJR066W, strain TOR1, hits give low values 0.993 | locus YKL009W, strain mrt4, hits give low values 1.04 | locus YKL068W, hits give low values 0.994 | locus YKL085W, strain MDH1 (second series), hits give low values 1.01 | locus YKL085W, strain MDH1, hits give low values 1.01 | locus YKL160W, strain elf1, hits give low values 0.996 | locus YKR001C, strain vps1, hits give low values 1.04 | locus YKR026C, strain gcn3, hits give low values 1 | locus YKR091W, strain srl3, hits give low values 0.993 | locus YLL001W, strain dnm1, hits give low values 1 | locus YLL026W, hits give low values 1 | locus YLL041C, strain sdh2, hits give low values 0.999 | locus YLR027C, strain aat2, hits give low values 1 | locus YLR039C, strain RIC1, hits give low values 1.01 | locus YLR058C, strain SHM2, hits give low values 0.992 | locus YLR102C, strain apc9, hits give low values 1 | locus YLR113W, strain HOG1, hits give low values 1.02 | locus YLR221C, strain rsa3, hits give low values 0.987 | locus YLR258W, strain gsy2, hits give low values 0.995 | locus YLR262C, strain YPT6 (second series), hits give low values 0.996 | locus YLR262C, strain YPT6, hits give low values 1.05 | locus YLR268W, strain sec22, hits give low values 0.991 | locus YLR320W, strain mms22, hits give low values 0.992 | locus YLR330W, strain CHS5, hits give low values 0.997 | locus YLR342W, strain FKS1 (second series), hits give low values 0.942 | locus YLR342W, strain FKS1, hits give low values 1.01 | locus YLR357W, strain rsc2, hits give low values 1.02 | locus YLR370C, strain arc18, hits give low values 1.02 | locus YLR371W, strain rom2, hits give low values 1.01 | locus YLR384C, strain iki3, hits give low values 1.01 | locus YLR418C, strain cdc73, hits give low values 0.958 | locus YML016C, strain PPZ1, hits give low values 0.996 | locus YML032C, strain rad52, hits give low values 1.01 | locus YML120C, strain ndi1, hits give low values 1 | locus YML124C, strain tub3, hits give low values 1 | locus YMR058W, strain fet3, hits give low values 1.02 | locus YMR078C, strain ctf18, hits give low values 1.02 | locus YMR125W, strain sto1, hits give low values 0.988 | locus YMR129W, hits give low values 0.998 | locus YMR205C, strain PFK2, hits give low values 1 | locus YMR223W, strain ubp8, hits give low values 1.01 | locus YMR231W, strain pep5, hits give low values 1 | locus YMR263W, strain SAP30, hits give low values 0.99 and 0.985 | locus YMR307W, strain GAS1, hits give low values 0.893 | locus YNL067W, strain RPL9B, hits give low values 0.977 | locus YNL071W, strain lat1, hits give low values 0.991 | locus YNL128W, strain TEP1, hits give low values 1 | locus YNL153C, strain GIM3, hits give low values 0.995 and 0.976 | locus YNL175C, strain NOP13, hits give low values 0.985 | locus YNL183C, strain NPR1, hits give low values 0.978 | locus YNL197C, strain WHI3, hits give low values 1.01 | locus YNL209W, strain ssb2, hits give low values 0.998 | locus YNL224C, strain SQS1, hits give low values 1.02 | locus YNL233W, strain BNI4, hits give low values 0.994 | locus YNL248C, strain rpa49, hits give low values 0.926 | locus YNL250W, strain rad50, hits give low values 1.01 | locus YNL271C, strain bni1, hits give low values 1.02 | locus YNL298W, strain CLA4, hits give low values 1 | locus YNL307C, strain MCK1, hits give low values 0.998 | locus YNL322C, strain KRE1 (second series), hits give low values 1.02 | locus YNR049C, strain mso1, hits give low values 1.02 | locus YNR052C, strain pop2, hits give low values 1.01 | locus YOL012C, strain htz1 0.774 | locus YOL147C, strain pex11, hits give low values 1.01 | locus YOR001W, strain rrp6, hits give low values 1.01 | locus YOR061W, strain CKA2, hits give low values 0.994 | locus YOR069W, strain VPS5, hits give low values 0.994 | locus YOR070C, strain gyp1, hits give low values 0.986 | locus YOR080W, strain dia2, hits give low values 1 | locus YOR083W, strain WHI5 (second series), hits give low values 0.991 | locus YOR083W, strain WHI5, hits give low values 1 | locus YOR106W, strain vam3, hits give low values 1.02 | locus YOR136W, strain idh2, hits give low values 1.03 | locus YOR144C, strain elg1, hits give low values 1 | locus YOR184W, strain ser1, hits give low values 1 | locus YOR231W, strain MKK1, hits give low values 1.04 | locus YOR265W, strain rbl2, hits give low values 0.994 | locus YOR270C, strain vph1, hits give low values 1.01 | locus YOR290C, strain snf2, hits give low values 0.992 | locus YOR316C, strain cot1, hits give low values 1 | locus YPL051W, strain arl3, hits give low values 1 | locus YPL055C, strain LGE1, hits give low values 0.959 and 1.01 | locus YPL078C, strain atp4, hits give low values 1.01 | locus YPL106C, strain sse1, hits give low values 1 | locus YPL240C, strain hsp82, hits give low values 1.02 | locus YPL256C, strain CLN2, hits give low values 1.04 | locus YPR119W, strain clb2, hits give low values 1.01 | locus YPR141C, strain kar3, hits give low values 1.02 | locus YPR163C, strain tif3, hits give low values 1 | locus YPR167C, strain met16, hits give low values 1.01 | strain wtn01, hits give low values 0.997
